High-throughput results (PubChem BioAssay)
Most compounds without a hit are left out; they make up all but 4.1% or so of the library.
ssDAF-12 act: activators of S. stercoralis DAF-12 nuclear receptor | HEK293 ssDAF-12/GRIP1 lit1-tk-luc reporter, luminescence; % of 3 µM dafachronic acid response | activation, % at 6.8 µM | hit rate 1% among 370,000 | AID 652126;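 active = activation above the mean over all tested compounds plus 3 SD, cut at about 0.9% in these data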
DAX1 inh-1: inhibits human nuclear receptor DAX1; P51843; HEK293 Gal4-DAX1 luciferase reporter, luminescence; inhibition, % at 6.75 µM; hit rate 0.99% among 340,000;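 active = inhibition above the mean over all tested compounds plus 3 SD, cut at about 4.2% in these data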;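 also: inhibition shows as a rise in luminescence from relieved DAX1 repression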
Target sequence (P51843 207-470 limits assumed): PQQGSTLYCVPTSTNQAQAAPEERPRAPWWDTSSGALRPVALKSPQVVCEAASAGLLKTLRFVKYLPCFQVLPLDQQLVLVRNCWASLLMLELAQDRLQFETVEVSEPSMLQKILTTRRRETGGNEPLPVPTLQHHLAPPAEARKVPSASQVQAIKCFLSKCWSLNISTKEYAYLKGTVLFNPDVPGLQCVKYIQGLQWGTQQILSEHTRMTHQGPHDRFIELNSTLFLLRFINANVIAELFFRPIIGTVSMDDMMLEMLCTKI
hgDAF12 agonist: activates the H. glycines DAF-12 receptor ligand-binding domain | AID 687014 | hit rate 1.8% among 370,000 | activation, % at 6.8 µM | HEK293 GAL4-hgDAF12 UAS-luciferase reporter, agonist luminescence; normalized to butyrate control;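 active = activation above a cutoff set at the mean of all screened compounds plus 3 SD, cut at about 10% in these data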
hcDAF-12 act: activators of H. contortus DAF-12 nuclear receptor; HEK293 hcDAF-12 lit1-tk-luc reporter, luminescence; 0% DMSO, 100% Δ7-dafachronic acid; activation, % at 6.8 µM; hit rate 1.4% among 370,000;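 active = activation above the mean of all tested compounds plus 3 SD, cut at about 5.5% in these data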
DAX1 inh-2: blocks DAX1 repression of SF-1 activated StAR promoter. inhibition, % at 6.8 µM. hit rate 1.1% among 370,000. AID 652010. HEK293T StAR-luciferase reporter, SF-1/DAX-1 repression relief;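 active = inhibition above the mean over all tested compounds plus 3 SD, cut at about 3.6% in these data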;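 also: higher inhibition means more luminescence from relief of DAX-1 repression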
DAX1 conf: confirmation of human DAX1 (NR0B1) inhibitors | shares compounds with DAX1 inh-2 | inhibition, % at 6.8 µM | hit rate 87% among 2,400 | HEK293T StAR-promoter luciferase reporter, SF-1/DAX-1 repression | AID 652134;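 active = inhibition above the average of every tested compound plus 3 SD, cut at about 3.8% in these data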;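 also: active compounds raise luminescence by relieving repression of the StAR reporter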
Target sequence (P51843 whole entry, looked up): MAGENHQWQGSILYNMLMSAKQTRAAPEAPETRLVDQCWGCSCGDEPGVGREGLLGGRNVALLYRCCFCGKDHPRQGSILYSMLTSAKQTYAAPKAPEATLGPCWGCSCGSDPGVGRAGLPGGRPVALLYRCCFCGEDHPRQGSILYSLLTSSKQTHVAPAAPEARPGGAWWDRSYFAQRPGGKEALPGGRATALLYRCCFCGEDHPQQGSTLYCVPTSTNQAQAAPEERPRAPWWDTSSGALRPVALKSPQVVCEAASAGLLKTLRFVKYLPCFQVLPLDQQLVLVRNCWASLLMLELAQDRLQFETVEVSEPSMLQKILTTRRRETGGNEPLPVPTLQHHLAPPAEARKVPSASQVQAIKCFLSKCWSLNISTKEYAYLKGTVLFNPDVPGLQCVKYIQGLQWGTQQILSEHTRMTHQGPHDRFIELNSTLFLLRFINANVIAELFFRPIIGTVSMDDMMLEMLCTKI
SF1 mutant ctr: nonselective inhibitor or artifact in SF-1 mutant DAX1 counter-screen. HEK293 StAR-luciferase, SF-1 AF2 mutant, luminescence. shares compounds with DAX1 inh-2. hit rate 78% among 2,400. inhibition, % at 6.8 µM;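 active = inhibition above the mean of all tested compounds plus 3 SD, cut at about 3% in these data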
Of the large screens only hits and unclear results are named; the others gave an inactive call (follow-up assays come after a bar, where shown).

O=Cc1ccc(/C=C2\c3ccccc3C(=O)N2c2ccccc2)o1	none (no result: DAX1 inh-1)
COc1cccc(/C=C/C(=O)NNC(=O)c2ccccc2)c1OC	DAX1 inh-2 5.2 | DAX1 conf 5.1 | SF1 mutant ctr inactive
O=C(CSc1ccccc1)NC1CCCCCC1	hcDAF-12 act 6.3, DAX1 inh-2 6.2 | DAX1 conf 7.7 | SF1 mutant ctr 3.8
Clc1ccc(-c2cnc3ccccc3n2)cc1	none
CC1CCCN(C(=O)c2cc3c(=O)n4ccccc4nc3s2)C1 (stereo not drawn)	none
CCc1ccc(CNC(=O)C(=O)NCC2CCCO2)cc1 (stereo not drawn)	none
Cc1[nH]c2ccc(C(=O)NC3CCC(C)CC3)cc2c1C (stereo not drawn)	hgDAF12 agonist 12.6, DAX1 inh-2 5.4 | DAX1 conf 6.8 | SF1 mutant ctr 3.3
CCCCc1ccc(NC(=O)N[C@@H](C)C(=O)O)cc1	none
COc1ccccc1C(=O)n1ccc2ccc(-c3ccc4ccn(Cc5ccccc5)c4c3)cc21	none (no result: DAX1 inh-1)
CC(C)(C)c1ccc(C(=O)NC(=S)N2CCOCC2)cc1	hgDAF12 agonist 13, DAX1 inh-2 7.0 | DAX1 conf 8.8 | SF1 mutant ctr 3.4
CN(C(=O)CSc1nc2ccccc2o1)C1CCCCC1	hgDAF12 agonist 13, DAX1 inh-2 9.0 | DAX1 conf 7.2 | SF1 mutant ctr 5.9
CCOC(=O)CCC(=O)N1CCOCCN(C(=O)CCC(=O)OCC)CCOCC1	none
Cc1ccnc(NC(=O)c2cccc(S(=O)(=O)N3CCN(c4ccccc4)CC3)c2)c1	DAX1 inh-2 13.1 | DAX1 conf 4.0 | SF1 mutant ctr inactive
CCCC[C@H]1C2CC(OC(=O)Nc3ccccc3)C(C2)[C@H]2CCCCN21 (stereo partly drawn)	none (no result: DAX1 inh-1)
CC(=O)c1ccc(S(=O)(=O)N2CCN(C(=O)C(=O)c3cccc(C(F)(F)F)c3)CC2)cc1	none (no result: DAX1 inh-1)
CC1(C)CC(=O)C=C(c2ccc(-c3ccc4[nH]ccc4c3)cc2)C1=O	DAX1 inh-2 5.3 | DAX1 conf 12 | SF1 mutant ctr inactive
CC(C)[C@H](NC(=O)N1c2ccccc2NC(=O)[C@@H]1C(C)C)C(=O)N[C@@H](Cc1ccccc1)C(=O)O	none
CCC1CCCCN1C(=O)CCS(=O)(=O)c1ccccc1 (stereo not drawn)	DAX1 inh-2 4.8 | DAX1 conf 4.2 | SF1 mutant ctr inactive
O=C(NC1CC1)c1cc2cc3ccccc3nc2s1	DAX1 inh-2 4.9 | DAX1 conf 7.6 | SF1 mutant ctr 4.6
Cc1cccc(C)c1-n1nnnc1C1c2ccccc2C(=O)N1C1CC1 (stereo not drawn)	DAX1 inh-2 4.9 (no result: DAX1 inh-1) | DAX1 conf inactive | SF1 mutant ctr inactive
CC1CCC(NC(=O)c2cc3ccccc3cc2O)CC1 (stereo not drawn)	DAX1 inh-2 8.0 | DAX1 conf 10.5 | SF1 mutant ctr 6.7
CCOc1ccc(NC(=S)NC(=O)C2CCCC2)cc1	none
CC(=O)Nc1ccc(NC(=S)NC(=O)C2CCCC2)cc1	DAX1 inh-2 4.9 | DAX1 conf inactive | SF1 mutant ctr inactive
O=C(CSc1nnc(-c2ccc(O)cc2)o1)N1CCOCC1	none
Cc1nc(Nc2ccc3c(c2)OCO3)c2oc3ccccc3c2n1	none
O=C(CSc1nc2ccccc2c(=O)[nH]1)Nc1ccccc1C(F)(F)F	none
COc1ccc(NC(=O)C(=O)NCC2CCCN2S(=O)(=O)c2ccc(C)cc2)cc1 (stereo not drawn)	DAX1 inh-2 6.4 | DAX1 conf 13 | SF1 mutant ctr inactive
COc1cccc(/C=C2/Sc3ccc(C(=O)NCCN4CCCC4)cc3NC2=O)c1	DAX1 inh-2 10 | DAX1 conf 4.6 | SF1 mutant ctr 3.2
CC(=O)Nc1ccc(-c2ccnc3c2CC(C(=O)NCc2ccco2)O3)cc1 (stereo not drawn)	DAX1 inh-2 4.7 (no result: DAX1 inh-1) | DAX1 conf 11.5 | SF1 mutant ctr inactive
CCN1CCN(S(=O)(=O)c2ccc(Cl)c(C(=O)NCCc3ccccc3)c2)CC1	DAX1 inh-2 5.6 | DAX1 conf inactive | SF1 mutant ctr inactive
CCc1ccc2nc(N(CCN(C)C)C(=O)c3ccc4ncsc4c3)sc2c1	DAX1 inh-2 7.6 | DAX1 conf 8.0 | SF1 mutant ctr 5.4
Brc1ccccc1-c1nc2c3ccccc3ncn2n1	hgDAF12 agonist 10.9, hcDAF-12 act 6.0, DAX1 inh-2 4.6 | DAX1 conf 9.0 | SF1 mutant ctr 6.4
Nn1c(SCC(=O)Nc2ccc(C(=O)O)cc2)nnc1-c1ccco1	none (no result: DAX1 inh-1)
Cc1ccc(O)c(NC(=O)c2noc3c2CCCCC3)c1	none
O=C(Nc1ncccc1O)c1ccc(NS(=O)(=O)c2ccc3[nH]c(=O)[nH]c3c2)cc1	DAX1 inh-2 15 | DAX1 conf 19 | SF1 mutant ctr 15
Cc1ccc(CN(C)C(=O)C2CCC(=O)N(CCc3ccccc3)C2)o1 (stereo not drawn)	DAX1 inh-2 5.8 | DAX1 conf 4.2 | SF1 mutant ctr 3.6
N[C@H]1CC[C@@H]2SC[C@@H](C(=O)O)N2C1=O	none (no result: DAX1 inh-1)
O=C(Nc1ccccc1)C(=O)Nc1ccc2c(c1)N(C(=O)C1CC1)CCC2	hgDAF12 agonist 10.8, DAX1 inh-2 6.0 | DAX1 conf 4.1 | SF1 mutant ctr inactive
Cc1ccnc(NC(=O)CNC(=O)c2sc3ccccc3c2Cl)c1	DAX1 inh-2 10.0 | DAX1 conf 11.2 | SF1 mutant ctr 7.2
Cc1ccc2nc(SC(C)C(=O)N3CCOCC3)[nH]c2c1 (stereo not drawn)	hgDAF12 agonist 11.2, DAX1 inh-2 7.3 | DAX1 conf 6.2 | SF1 mutant ctr 5.0
CC(=O)Nc1ccc(-c2ccnc3c2CC(C(=O)NCc2ccccc2)O3)cc1 (stereo not drawn)	DAX1 inh-2 4.5 (no result: DAX1 inh-1) | DAX1 conf 9.6 | SF1 mutant ctr inactive
O=C(/C=C/c1ccc(S(=O)(=O)N2CCOCC2)cc1)NCc1ccccc1F	DAX1 inh-2 5.0 | DAX1 conf inactive | SF1 mutant ctr inactive
C[C@H]1C2CC(OC(=O)NCc3ccccc3)C(C2)[C@H]2CCCCN21 (stereo partly drawn)	none (no result: DAX1 inh-1)
COC(=O)C1CN(Cc2cn(CCC3OCCO3)nn2)CCS(=O)(=O)N1Cc1ccc(Cl)cc1 (stereo not drawn)	none (no result: DAX1 inh-1)
O=C(Nc1ccc2c(c1)OCCO2)c1ccc(Br)s1	ssDAF-12 act 1.5, hgDAF12 agonist 12.5, hcDAF-12 act 5.8, DAX1 inh-2 5.9 | DAX1 conf 13.8 | SF1 mutant ctr 5.6
